PubChem BioAssay (NCI)
About 83,000 compounds went through this panel and 20% of them were active in at least one assay; those are over-represented in the sample as a whole.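 Plates (96-well) were seeded with cells, treated with compound at one concentration, and incubated for 48 hours before percent growth was determined.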 Values without a mark were called inactive. Calls of active or inactive are those of the source. Rule for the calls: active = growth percent below 10; inactive = the rest.

These molecules were tested on OVCAR-4 ovarian (assay: NCI-60 one-dose screen, 48 h (100 = growth as untreated, 0 = no growth, -100 = all killed)). Conditions: 10 µM unless noted.
Molecule CC(C)(CNC1CCCCC1)OC(=O)c1ccccc1 has a growth of 110%. For COC(=O)c1ccc2[nH]c(O)c(C(=Nc3ccc(N(C)C(=O)CN4CCN(C)CC4)cc3)c3ccc4c(c3)OCO4)c2c1, the growth was 28.1%. In the case of O=C(/C=C\c1ccc(NCc2ccc(C(=O)O)cc2)cc1)CCl, the growth is reported as 90.6%. CCCCCCC(C)N(CC(C)(C)O)C(=O)c1ccc([N+](=O)[O-])cc1 (stereo not given) showed a growth of 108%. Molecule C=CN(C)S(C)(=O)=O has a growth of 70.4%. For CCCCCCC(C(=O)OCC)(C(=O)OCC)C1CCCCCC1, the growth was 101%. In the case of CCOC(=O)NC1=NCC(C)(C)S1, the growth is reported as 102%. For S=C(N/N=C/c1cc(Cl)cc(Cl)c1)NC12CC3CC(CC(C3)C1)C2, the growth was 23.4%. COC(=O)C(N)CC(C)C (stereo not given) was tested, and the growth was 111%. For O=C(Nc1ccc(Cl)c(Cl)c1)O/N=C\c1c(Cl)ccc([N+](=O)[O-])c1Cl, the growth was -65.8% (active). For O=C(/C=C/c1ccc(Cl)cc1)c1ccc(Cl)cc1, the growth was 106%. For O=C(Nc1cccc(Cn2c(=O)[nH]c3ccc(Oc4ncccn4)cc3c2=O)c1)c1cccc(F)c1, the growth was 73.9%. CC(=O)c1ccc2c(c1)c1ccccc1n2C showed a growth of 115%. Molecule CCC(C)CC(N)O (stereo not given) has a growth of 109%. COc1cc2ncnc(-n3ncc4cc(NC(=O)Nc5ccccc5)ccc43)c2cc1OC was tested, and the growth was 7.2% (active). Work on O=C(O)CS(=O)c1ccc(Cl)cc1 (stereo not given) yielded a growth of 114%. O=C1C(=O)c2ccccc2C(O)=C1CCCc1ccc(Oc2ccccc2)cc1 gave a growth of 59.6%. With O=C1C(Br)=CC2C1C1C3CCC3C2(Br)C12OCCO2 (stereo not given) the growth was 59.2%. Work on CC1(C)NC(=S)NC1=O yielded a growth of 103%. CCCCCCCCCCC1OC(C)CC(C)O1 (stereo not given) showed a growth of 111%. In the case of O=C1C=C(OCC=C(C(F)(F)F)C(F)(F)F)c2ccccc2C1=O, the growth is reported as -7.2% (active). Molecule CCOC1=C(Cl)C(=O)C(OCC)=C(Cl)C1=O has a growth of 105%. Work on O=C(NCCO)C(F)(F)F yielded a growth of 118%. Molecule Oc1ccc(Br)cc1/C=N/NC(=S)NC12CC3CC(CC(C3)C1)C2 has a growth of 36.9%. In the case of COc1cc(N2C(=O)C=CC2=O)ccc1N1C(=O)C=CC1=O, the growth is reported as 102%. c1cc[c]([Bi]([c]2ccccc2)[c]2ccccc2)cc1 showed a growth of 89.3%. O=C(CN1C(=O)NC(c2ccccc2)(c2ccccc2)C1=O)c1ccc(N2CCCC2)cc1 showed a growth of 72.8%. With CC(O)CN(CCO)CCN(CCO)CC(C)O (stereo not given) the growth was 109%. CNc1ccc(Nc2ccc(S(=O)(=O)O)cc2)c2c1C(=O)c1ccccc1C2=O showed a growth of 109%. For Cc1ccc(S(=O)(=O)NC(CCC(=O)Nc2ccccc2)C(=O)Nc2ccccc2)cc1 (stereo not given), the growth was -4.83% (active). COC1(OC)N=C(N)C2(C#N)C3(C(=O)Nc4ccccc43)C12C#N (stereo not given) showed a growth of 60%. Work on Cn1c2ccccc2c2ccccc21 yielded a growth of 105%. Oc1ccc([S+](c2ccc(O)cc2)c2ccc(O)cc2)cc1 was tested, and the growth was 107%. For Nc1cc(N)c2nc(-c3ccccc3)c(NCCc3ccc(Cl)c(Cl)c3)nc2c1, the growth was -85.5% (active). COC(=O)Nc1nc2ccc(C(=O)c3ccccc3N(C)C3COC3)cc2[nH]1 was tested, and the growth was 75.8%. For CCOP1(=O)CC(C)=C(Cl)C(P(=O)(O)O)C1 (stereo not given), the growth was 94.5%. CCCCCCCCC1OC1CCCCCCCC(=O)O (stereo not given) gave a growth of 115%. CC(O)CN(CC(C)O)N(CC(C)O)CC(C)O (stereo not given) was tested, and the growth was 98.2%.

These molecules were tested on SK-OV-3 ovarian in the same assay as above. Conditions: 10 µM unless noted.
CC(C)(CNC1CCCCC1)OC(=O)c1ccccc1 gave a growth of 106%. For COC(=O)c1ccc2[nH]c(O)c(C(=Nc3ccc(N(C)C(=O)CN4CCN(C)CC4)cc3)c3ccc4c(c3)OCO4)c2c1, the growth was -8.57% (active). In the case of O=C(/C=C\c1ccc(NCc2ccc(C(=O)O)cc2)cc1)CCl, the growth is reported as 106%. CCCCCCC(C)N(CC(C)(C)O)C(=O)c1ccc([N+](=O)[O-])cc1 (stereo not given) showed a growth of 96.3%. C=CN(C)S(C)(=O)=O was tested, and the growth was 13.8%. In the case of CCCCCCC(C(=O)OCC)(C(=O)OCC)C1CCCCCC1, the growth is reported as 95.7%. With CCOC(=O)NC1=NCC(C)(C)S1 the growth was 95.2%. With Cc1ccc2c(c1)C(=O)CCS2 the growth was 95%. Work on S=C(N/N=C/c1cc(Cl)cc(Cl)c1)NC12CC3CC(CC(C3)C1)C2 yielded a growth of 66.7%. COC(=O)C(N)CC(C)C (stereo not given) gave a growth of 111%. With O=C(Nc1ccc(Cl)c(Cl)c1)O/N=C\c1c(Cl)ccc([N+](=O)[O-])c1Cl the growth was 61.3%. Work on O=C(/C=C/c1ccc(Cl)cc1)c1ccc(Cl)cc1 yielded a growth of 104%. For O=C(Nc1cccc(Cn2c(=O)[nH]c3ccc(Oc4ncccn4)cc3c2=O)c1)c1cccc(F)c1, the growth was 83%. Molecule CC(=O)c1ccc2c(c1)c1ccccc1n2C has a growth of 96.5%. Work on CCC(C)CC(N)O (stereo not given) yielded a growth of 111%. COc1cc2ncnc(-n3ncc4cc(NC(=O)Nc5ccccc5)ccc43)c2cc1OC was tested, and the growth was 3.75% (active). Work on O=C(O)CS(=O)c1ccc(Cl)cc1 (stereo not given) yielded a growth of 107%. Molecule O=C1C(=O)c2ccccc2C(O)=C1CCCc1ccc(Oc2ccccc2)cc1 has a growth of 74.7%. O=C1C(Br)=CC2C1C1C3CCC3C2(Br)C12OCCO2 (stereo not given) showed a growth of 32.1%. For CC1(C)NC(=S)NC1=O, the growth was 98.6%. With CCCCCCCCCCC1OC(C)CC(C)O1 (stereo not given) the growth was 103%. O=C1C=C(OCC=C(C(F)(F)F)C(F)(F)F)c2ccccc2C1=O gave a growth of 59.8%. CCOC1=C(Cl)C(=O)C(OCC)=C(Cl)C1=O gave a growth of 93.5%. With O=C(NCCO)C(F)(F)F the growth was 100%. With Oc1ccc(Br)cc1/C=N/NC(=S)NC12CC3CC(CC(C3)C1)C2 the growth was 39.7%. COc1cc(N2C(=O)C=CC2=O)ccc1N1C(=O)C=CC1=O showed a growth of 110%. c1cc[c]([Bi]([c]2ccccc2)[c]2ccccc2)cc1 gave a growth of 111%. In the case of O=C(CN1C(=O)NC(c2ccccc2)(c2ccccc2)C1=O)c1ccc(N2CCCC2)cc1, the growth is reported as 96.7%. CC(O)CN(CCO)CCN(CCO)CC(C)O (stereo not given) gave a growth of 114%. CNc1ccc(Nc2ccc(S(=O)(=O)O)cc2)c2c1C(=O)c1ccccc1C2=O showed a growth of 117%. Work on COC1(OC)N=C(N)C2(C#N)C3(C(=O)Nc4ccccc43)C12C#N (stereo not given) yielded a growth of 77.4%. Cn1c2ccccc2c2ccccc21 showed a growth of 102%. For Oc1ccc([S+](c2ccc(O)cc2)c2ccc(O)cc2)cc1, the growth was 106%. Nc1cc(N)c2nc(-c3ccccc3)c(NCCc3ccc(Cl)c(Cl)c3)nc2c1 was tested, and the growth was -80.7% (active). Molecule CCOP1(=O)CC(C)=C(Cl)C(P(=O)(O)O)C1 (stereo not given) has a growth of 110%. CCCCCCCCC1OC1CCCCCCCC(=O)O (stereo not given) showed a growth of 95.3%. Molecule CC(O)CN(CC(C)O)N(CC(C)O)CC(C)O (stereo not given) has a growth of 109%.
